The record followed here is ChEMBL document CHEMBL3988442, “University of Dundee, Small-Polar-MMV Screening Library” (2021).

Structures are written as SMILES.

The assay has as its target AMP-activated protein kinase, AMPK (Homo sapiens) (UniProt P54646+O43741+P54619+Q9UGJ0+Q9Y478+Q13131+Q9UGI9). In words: AMP-dependent Kinase enzyme assay. An in vitro enzyme assay that detects ADP turnover that is directly proportional to AMPK activity. This uses naive AMPK that is activated during the assay with MK-8722. It counts as functional. Also noted: scale not given: direction of the effect not stated beside the values. The conditions noted are these: 30 µM.
For the compound `CC(C)c1cc(C(=O)NCCc2nc(-c3ccncc3)n[nH]2)[nH]n1`, the Percent Effect stood at 39.1%.
For `CN1CCCC1CCNC(=O)c1ccccc1-n1cc(CN)cn1` (centres undefined) the value was 11.2%.
For `CNC(=O)c1sc2ncccc2c1C1CCN(C(=O)CCOC)C1` (centres undefined) the value was 21.5%.
On to `CC(C)(CN1CCC2(CCOCC2)CC1)N1CCOCC1`, for which the Percent Effect was -0.161%.
For `O=C(O)C1(O)CCN(c2ccc3cccc(Cl)c3n2)CC1` the value was 13.6%; for `COc1c(C)cnc(CN2CCCC2c2noc(C)n2)c1C` (centres undefined), -12%; for `O=C(NCc1nccs1)N1CCOC(c2ccccc2Cl)C1` (centres undefined), 4.45%.
For `CN(C)C(CNC(=O)c1[nH]nc(C2CC2)c1Br)C1CC1` (centres undefined) the value was -3.39%; for `CCC(C)c1csc(NC(=O)c2sc(-c3nnc[nH]3)nc2C)n1` (centres undefined), 12.2%.
As for `COc1ccc(NC(=O)c2cnc(C3CCN(C(C)=O)C3)nc2C)cc1` (centres undefined), the Percent Effect is -1.66%.
For `O=C(Cc1ccc(Cl)s1)Nc1ccc2c(c1)C(=O)NC2=O` the value was 68.3%; for `Cc1nnc(C(C)N2CCN(Cc3noc(C(C)(C)C)n3)CC2)o1` (centres undefined), -8.02%; for `C[C@@H]1CN(c2ccc(Cl)cn2)C[C@@]1(O)C1CC1`, 5.94%.
For `COC(=O)CSCc1noc(-c2ccc(Cl)cc2)n1` the value was -9.28%; for `COCCC(=O)N1CCCC(CCC(=O)Nc2ccc(Cl)cc2)C1` (centres undefined), 5.38%; for `CN(C)C1CCN(c2cc(-c3ccccc3)nc3ccnn23)C1` (centres undefined), -0.347%.
For `Cc1cc(C)nc(N2CCCC(C)(c3[nH]ncc3C(=O)N(C)C)C2)n1` (centres undefined) the value was 4.6%; for `COC(=O)c1ccc(OCCn2cnc(C#N)n2)cc1`, 0.636%.
Take `Cn1cc(C(=O)NCCc2ccc(OC3CCCC3)cc2)ccc1=O`: the Percent Effect stood at 0.292%.
For `CCC(NCCn1cc(C)cn1)C(=O)Nc1cc(C)on1` (centres undefined) the value was -6.29%; for `Cc1ccc(CNCc2nccn2C)c(OCC2CC2)c1`, 3.02%.
For `CCC[C@H]1CN(c2cncc(C(=O)N(C)C)n2)C[C@@H]1N(C)C` the value was 9.69%.
With `COc1ccc([C@@H]2CN(C(=O)CCCc3cn[nH]c3)C[C@H]2N(C)C)cc1`, the Percent Effect amounted to 2.77%.
For `CN(C)c1cc(N(C)Cc2cc(C(C)(C)C)n[nH]2)ncn1` the value was -16.4%.
For `CC(C)n1cnnc1SCCN(C)c1ccccc1` the value was 8.44%; for `Cc1ccc(CN(C(=O)NC2CCS(=O)(=O)C2)C2CC2)o1` (centres undefined), 1.3%; for `COC(=O)c1ccc(CN(C(C)C)C(C)C)o1`, 3.89%.
For `COc1ccc(CCCN(C)C(=O)c2cc(Cl)c[nH]2)cc1OC` the value was 7.77%.
For `CN1C[C@@H]2CC[C@H](CC1=O)N2C(=O)c1cc2ccccc2[nH]c1=O`, the Percent Effect came to 5.77%.
For `C/C(Cl)=C/CNC(=O)[C@H]1CC[C@]2(CC1)CN(C)C(=O)c1ccccc1O2` the value was 7.27%; for `CCCN1C(=O)[C@H]2CC[C@@H]1CN(S(=O)(=O)c1cccc(Cl)c1)C2`, 7.5%.
`CC(C)c1nnc2n1CCN(Cc1ccc3c(c1)OCCO3)C2`: the Percent Effect amounted to 3.43%.
Take `Cc1nc2cc(C3CCOCC3)nn2c(NCC2COCCO2)c1C` (centres undefined): the Percent Effect is 1.07%.
Take `CC1COCCN1C(=O)Cc1cc(Cl)c2c(c1)OCCO2` (centres undefined): the Percent Effect is 13.4%.
As to `O=C1CN(Cc2cn(CC3CCN(C4CCSCC4)CC3)nn2)CCN1`, the Percent Effect was -3.51%.
For `CCSCCn1cc(-c2ncc[nH]2)nn1` the value was -2.81%; for `O=C(C1CCCCN1Cc1nccn1CC(F)(F)F)N1CCCC1` (centres undefined), -9.13%; for `OC(CNCCc1nnc2ccccn12)c1ccc(F)c(F)c1` (centres undefined), 14.5%.
For `O=C(NCc1nnnn1-c1ccccc1)c1ccc(C2CCCO2)s1` (centres undefined) the value was 1.57%.
